The nature of test [1]: compounds binding Alexa647 anti-His antibody – biochemical, small-molecule microarray, 635 nm fluorescence, artefact control for SMM control protein annotation, primary screen (AID 1128).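 Also: score merges feature fluorescence with signal-to-noise for each printed compound spot.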 As to conditions: higher = more signal.
Test [2] has as its system Human papillomavirus type 1a E7 protein (residues 1-88). The test can be described thus: HPV1a E7 small-molecule binders, primary screen, biochemical, small-molecule microarray, residues 1-88, 635 nm (AID 1129). The conditions noted are these: small-molecule microarray binding, fluorescence 635 nm; higher = more signal.
The target of test [3] is Focal adhesion kinase 1 (Homo sapiens) (UniProt Q05397). The test can be described thus: PTK2 protein binding on printed compound slides – biochemical, small-molecule microarray, 635/667 nm fluorescence, BSA, DTT, primary screen (AID 1130).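 Also: composite of spot emission at 667 nm and signal to noise over triplicate slides.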 The conditions noted are these: 635 nm fluorescence, higher = more signal.
Test [4] deals with Fibrinogen (Alexa647-labelled). The test can be described thus: Alexa647-fibrinogen binding to printed small molecules – biochemical, small-molecule microarray, 635/667 nm fluorescence, artefact control for SMM control-protein annotation, profiling panel (AID 1131).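 Also: z-score merges 667 nm fluorescence with per-spot signal-to-noise over triplicate slides.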 As to conditions: fibrinogen-A647 binding fluorescence, higher = more signal.
In test [5] the target is Follistatin (Homo sapiens) (UniProt P19883). In words: FST protein binding to printed compounds – biochemical, small-molecule microarray, 635/667 nm fluorescence, primary screen (AID 1132). As to conditions: 635 nm fluorescence, higher = more signal.
For test [6], the target named is Fibroblast growth factor 2 (Homo sapiens) (UniProt P09038). The test can be described thus: basic fibroblast growth factor binding to printed compounds – biochemical, small-molecule microarray, 635/667 nm fluorescence, primary screen (AID 1133). The conditions noted are these: FGF2, fluorescence 635/667, higher = more signal.
A short description of test [7]: JC-1 mitochondrial potential readout, lung cancer cells – cell-based, A549, JC-1 fluorescence, basal, 24 h, 100 nL, profiling panel (AID 1138).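 Also: A549 lung adenocarcinoma cells under basal conditions with no added stimulus; test concentration not given here.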 The conditions noted are these: higher = more signal.
For the next test, the system named is Lefty1. The test can be described thus: Lefty1 protein binding to printed compounds – biochemical, small-molecule microarray, 635/667 nm fluorescence, primary screen (AID 1139). The conditions noted are these: fluorescence 635/667, higher = more signal.
For test [8], the system named is wheat germ agglutinin (Triticum aestivum), Alexa647-labelled. In words: Alexa647-WGA lectin binding to printed small molecules – biochemical, small-molecule microarray, 635/667 nm fluorescence, artefact control for SMM control-protein annotation, profiling panel (AID 1140).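 Also: score merges 667 nm feature emission with signal to noise over triplicate slides.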 The conditions noted are these: WGA-A647 binding, 635 nm fluorescence, higher = more signal.

Test [9] concerns the target Luciferin 4-monooxygenase (Photinus pyralis) (UniProt P08659). In words: inhibition of purified Photinus pyralis luciferase – biochemical, luminescence, purified enzyme, 2006 set, primary screen (AID 1141).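 Also: cell-free assay with purified firefly luciferase at 100 ng per well in PBS; test concentration not given here.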 As to conditions: purified firefly luciferase, SteadyGlo luminescence, 30 min; higher = more signal, called active from +8 up or from −8 down.
Test [10] has as its system Wnt5a (protein binding on small-molecule microarray). The test can be described thus: small molecules binding Wnt5a protein – biophysical, small-molecule microarray, 635/667 nm fluorescence, primary screen (AID 1142).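 Also: fluorescence read at 667 nm with signal to noise per printed feature.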 The conditions noted are these: 635 nm fluorescence, higher = more signal.
Test [11] in a line: ATP-based viability of Huh7 replicon cells – cell-based, CellTiter-Glo luminescence, basal, 48 h, cytotoxicity control for HCV replication inhibitor project, primary screen (AID 1143).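 Also: Huh7 hepatoma cells carrying a hepatitis C replication reporter with no stimulus; test concentration not given here.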 As to conditions: higher = more signal, called active from +8 up or from −8 down.
The nature of test [12]: Pseudomonas biofilm growth suppression – PAO1 strain, BacTiter-Glo luminescence, LB-PBS, primary screen (AID 1144). The conditions noted are these: P. aeruginosa PAO1 biofilm, 12 h, higher = more signal.
Test [13] in a line: basal CRE-LacZ reporter activity in PC12 – cell-based, unstimulated, primary screen (AID 1145). As to conditions: no forskolin, luminescence, 4.5 h, higher = more signal, called active from +8 up or from −8 down.
Test [14] in a line: forskolin-driven CRE-LacZ activity in PC12 – cell-based, CRE-LacZ reporter, forskolin-stimulated, primary screen (AID 1146).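 Also: PC12 cells with 6xCRE LacZ reporter stimulated by forskolin 10 µM; beta-galactosidase reporter signal reflecting CREB driven transcription.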 The conditions noted are these: luminescence, 4.5 h, higher = more signal, called active from +8 up or from −8 down.
Test [15] addresses Streptavidin (Streptomyces avidinii) (UniProt P22629). The test can be described thus: compounds binding control protein streptavidin – biophysical, small-molecule microarray, 635/667 nm fluorescence, artefact control for SMM compound annotation, primary screen (AID 1147).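 Also: signal reflects streptavidin binding to arrayed compounds as a control protein.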 As to conditions: higher = more signal.
Test [16] is described as follows: probe aInhba binding on compound microarray – biochemical, small-molecule microarray, 635/667 nm fluorescence, primary screen (AID 1148).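 Also: score merges 667nm spot fluorescence with signal-to-noise for antibody binding to printed compounds.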 As to conditions: higher = more signal.
Test [17] deals with Torsin-1A (Homo sapiens) (UniProt O14656). In words: TOR1A wild-type binding on microarray – cell lysate, small-molecule microarray, lysate, 635/667 nm, primary screen (AID 1149). The conditions noted are these: COS7 hTOR1A-WT lysate, 635 nm fluorescence, higher = more signal.
The target is the same in test [18]. The test can be described thus: torsin A mutant lysate binding on microarrays – cell lysate, small-molecule microarray, COS7 lysate, 635/667 nm fluorescence, primary screen (AID 1150).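 Also: score pools 667 nm emission and signal to noise measuring lysate protein binding.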 As to conditions: COS7 hTOR1A mutant lysate, 635 nm fluorescence, higher = more signal.
The subject of test [19] is Sonic hedgehog protein (Shh). In words: Sonic hedgehog microarray binding compounds – biochemical, small-molecule microarray, 635/667 nm fluorescence, primary screen (AID 1151).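 Also: Shh protein binding to compounds spotted on small-molecule microarray slides; score combines spot fluorescence intensity with signal-to-noise across triplicate slides.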 As to conditions: 635 nm fluorescence, higher = more signal.

Active and inactive are the calls of the source. Unless noted, no rule for the calls is given here.

Sequence of Torsin-1A (Homo sapiens) (O14656 whole entry, looked up): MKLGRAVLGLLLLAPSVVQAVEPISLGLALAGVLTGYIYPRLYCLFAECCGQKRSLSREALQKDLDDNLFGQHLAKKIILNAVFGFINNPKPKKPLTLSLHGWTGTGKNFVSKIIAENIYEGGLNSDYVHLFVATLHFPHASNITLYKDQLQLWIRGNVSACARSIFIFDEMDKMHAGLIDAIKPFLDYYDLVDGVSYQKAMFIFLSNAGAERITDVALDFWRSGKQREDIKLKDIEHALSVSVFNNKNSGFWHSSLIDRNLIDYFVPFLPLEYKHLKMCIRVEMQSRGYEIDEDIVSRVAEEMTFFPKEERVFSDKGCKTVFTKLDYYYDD
Sequence of Fibroblast growth factor 2 (Homo sapiens) (P09038 whole entry, looked up): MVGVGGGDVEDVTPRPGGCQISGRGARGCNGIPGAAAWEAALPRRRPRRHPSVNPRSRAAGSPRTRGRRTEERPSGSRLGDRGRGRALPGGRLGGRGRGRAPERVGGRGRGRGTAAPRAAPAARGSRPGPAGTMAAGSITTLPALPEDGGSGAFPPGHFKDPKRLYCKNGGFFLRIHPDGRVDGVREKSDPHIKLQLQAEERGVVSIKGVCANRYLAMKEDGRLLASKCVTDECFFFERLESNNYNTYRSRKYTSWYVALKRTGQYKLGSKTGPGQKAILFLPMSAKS
Sequence of Luciferin 4-monooxygenase (Photinus pyralis) (P08659 whole entry, looked up): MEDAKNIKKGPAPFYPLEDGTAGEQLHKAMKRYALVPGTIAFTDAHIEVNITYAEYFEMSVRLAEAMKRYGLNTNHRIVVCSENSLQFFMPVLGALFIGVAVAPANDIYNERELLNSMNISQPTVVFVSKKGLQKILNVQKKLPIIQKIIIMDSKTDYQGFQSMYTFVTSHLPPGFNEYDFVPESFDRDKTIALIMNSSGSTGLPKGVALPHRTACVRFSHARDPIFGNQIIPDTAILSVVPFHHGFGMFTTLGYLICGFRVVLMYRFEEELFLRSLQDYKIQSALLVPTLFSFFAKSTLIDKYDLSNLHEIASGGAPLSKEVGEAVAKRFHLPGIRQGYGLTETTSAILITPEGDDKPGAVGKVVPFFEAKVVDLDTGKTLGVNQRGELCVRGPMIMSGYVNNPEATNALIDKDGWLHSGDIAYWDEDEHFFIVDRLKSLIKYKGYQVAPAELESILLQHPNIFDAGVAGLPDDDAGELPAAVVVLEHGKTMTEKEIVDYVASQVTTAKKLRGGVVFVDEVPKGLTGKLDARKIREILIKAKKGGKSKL
Sequence of Follistatin (Homo sapiens) (P19883 whole entry, looked up): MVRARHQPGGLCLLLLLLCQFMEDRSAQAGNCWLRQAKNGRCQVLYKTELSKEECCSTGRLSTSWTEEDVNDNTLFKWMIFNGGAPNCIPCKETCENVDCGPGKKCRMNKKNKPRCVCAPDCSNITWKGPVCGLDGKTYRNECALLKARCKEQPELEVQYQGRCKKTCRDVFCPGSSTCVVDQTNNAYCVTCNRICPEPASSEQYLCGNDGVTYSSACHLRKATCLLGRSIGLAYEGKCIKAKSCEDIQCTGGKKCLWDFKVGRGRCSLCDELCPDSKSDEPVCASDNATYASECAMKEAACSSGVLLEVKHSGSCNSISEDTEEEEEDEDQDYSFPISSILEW
Sequence of Streptavidin (Streptomyces avidinii) (P22629 whole entry, looked up): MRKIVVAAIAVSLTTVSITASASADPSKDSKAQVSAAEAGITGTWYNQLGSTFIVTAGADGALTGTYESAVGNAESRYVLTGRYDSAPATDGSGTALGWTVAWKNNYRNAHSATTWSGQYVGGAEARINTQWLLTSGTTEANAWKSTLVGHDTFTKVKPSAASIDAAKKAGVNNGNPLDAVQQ
Sequence of Focal adhesion kinase 1 (Homo sapiens) (Q05397 whole entry, looked up): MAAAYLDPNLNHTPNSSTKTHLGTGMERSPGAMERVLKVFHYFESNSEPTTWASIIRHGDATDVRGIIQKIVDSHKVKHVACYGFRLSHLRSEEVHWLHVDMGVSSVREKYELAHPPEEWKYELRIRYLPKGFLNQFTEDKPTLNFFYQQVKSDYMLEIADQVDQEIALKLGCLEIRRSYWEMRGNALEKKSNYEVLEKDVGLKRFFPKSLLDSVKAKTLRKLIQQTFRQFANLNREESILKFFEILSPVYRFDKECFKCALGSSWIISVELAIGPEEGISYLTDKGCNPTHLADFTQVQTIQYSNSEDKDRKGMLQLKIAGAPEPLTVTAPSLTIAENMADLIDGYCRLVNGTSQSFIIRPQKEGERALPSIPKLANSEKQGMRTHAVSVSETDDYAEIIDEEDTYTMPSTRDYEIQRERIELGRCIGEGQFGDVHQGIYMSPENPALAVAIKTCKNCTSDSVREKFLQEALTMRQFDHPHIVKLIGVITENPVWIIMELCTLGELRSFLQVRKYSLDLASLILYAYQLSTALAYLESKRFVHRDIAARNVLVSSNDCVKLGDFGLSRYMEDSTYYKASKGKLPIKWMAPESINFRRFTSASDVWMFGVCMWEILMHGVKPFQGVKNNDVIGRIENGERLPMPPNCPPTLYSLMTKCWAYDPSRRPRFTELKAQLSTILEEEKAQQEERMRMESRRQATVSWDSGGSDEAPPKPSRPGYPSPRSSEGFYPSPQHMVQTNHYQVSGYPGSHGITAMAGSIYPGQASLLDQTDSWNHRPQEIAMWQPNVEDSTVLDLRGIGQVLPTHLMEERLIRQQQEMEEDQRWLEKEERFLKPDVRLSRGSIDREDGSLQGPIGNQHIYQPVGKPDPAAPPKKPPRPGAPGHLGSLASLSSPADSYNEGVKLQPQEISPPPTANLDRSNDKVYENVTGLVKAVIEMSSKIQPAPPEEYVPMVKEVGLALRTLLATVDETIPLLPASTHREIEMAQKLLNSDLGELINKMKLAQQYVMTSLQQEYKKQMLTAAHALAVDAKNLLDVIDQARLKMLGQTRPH

Take `C=CCN1C(=O)[C@]2(O[C@H](CCO)[C@@H]([Si](C)(C)c3ccc(OC)cc3)[C@@H]2C)c2cc(NC(=O)c3ccc(OC)cc3)ccc21`: the composite z-score was found to be 1.17 in test [1]; 0.668 in [2]; 0.241 in [3]; 0.318 in test [4]; 1.36 in [5]; 1.21 in test [6]. Further, the composite z-score in the test on Lefty1 amounted to 1.03; in test [8], 0.286; in test [10] it was 0.211; in test [15], 0.535; in test [16], 0.0541; with Torsin-1A (Homo sapiens) [17], 0.598. Also, the composite z-score worked out at 0.726 in the test with Torsin-1A (Homo sapiens) [18] and 2.11 in test [19]. Moreover, the z-score was -1 in [7]; -0.772 (inactive) in test [9]; -7.99 (inactive) in [11]; -0.236 (inactive) in test [12]; 15.2 (active) in [13]; -1.43 (inactive) in [14].
Take `COc1cc(NN2C(C(O)C3CCCCC3)C=CC3C(=O)N(C)C(=O)C32)cc(OC)c1OC` (stereo not given): the composite z-score was 0.901 in test [1]; 1.23 in test [2]; 1.97 in test [3]; 1 in [4]; 0.954 in test [5]; -0.0452 in [6]. Moreover, the composite z-score is -0.608 with Lefty1; 1.16 in test [8]; 0.265 in [10]; 2.2 in [15]; 0.502 in [16]; -0.176 with Torsin-1A (Homo sapiens) [17]. Further, the composite z-score with Torsin-1A (Homo sapiens) [18] is 0.358; in [19] it was -0.68. Further, the z-score in [7] was 1.75; in test [9], -0.527 (inactive); in [11], 0.187 (inactive); in test [12] it was 0.0648 (inactive); in [13], -0.133 (inactive); in test [14], 0.454 (inactive).
In the case of `CC(C)C(CO)N1C(=O)[C@@H]2[C@H]3C(=O)OCC=C[C@H]3OC23C=CCN(C(C)(C)C)C(=O)[C@@H]13` (stereo not given in full), the composite z-score is -0.54 in test [1]; -1.09 in test [2]; -0.513 in test [3]; -0.0751 in [4]; 0.277 in test [5]; -0.405 in test [6]. The composite z-score in the test with Lefty1 was 0.503; in test [8] it was -0.0676; in test [10], -0.682; in [15] it was -0.633; in test [16], -0.0762; with Torsin-1A (Homo sapiens) [17], -1.59. The figures for the composite z-score (in the test with Torsin-1A (Homo sapiens) [18]; in test [19]) were -0.934 and 0.54, respectively. Also, the z-score in test [7] is -1.76; in test [9], -0.159 (inactive); in test [11], -0.342 (inactive); in test [12], 0.947 (inactive); in [13], 1.01 (inactive); in test [14] it was 0.412 (inactive).
On to `CCc1cccc(NC(=O)O[C@H]2[C@H](OC(=O)Nc3ccccc3)[C@H](OC(=O)Nc3ccccc3)[C@@H](OC)O[C@@H]2CO)c1`, for which the composite z-score in test [1] was determined as 1.14; in [2], 1.26; in test [3], 1.53; in [4] it was 0.571; in test [5], 1.16; in [6], 0.216. The composite z-score in the test on Lefty1 was 0.0478; in test [8], 0.751; in test [10], 0.428; in test [15], 1.03; in [16], 0.212; in the test with Torsin-1A (Homo sapiens) [17] it was -0.417. In addition, the results for the composite z-score (in the test with Torsin-1A (Homo sapiens) [18]; in test [19]) were 0.778 and 0.0653, respectively. Also, the z-score was -1.55 in [7]; 0.234 (inactive) in test [9]; -6.02 (inactive) in test [11]; -0.0223 (inactive) in [12]; 1.03 (inactive) in test [13]; -1.2 (inactive) in test [14].
Take `C=CCN1C(=O)[C@@]2(O[C@@H](CCO)[C@H]([Si](C)(C)c3ccc(OC)cc3)[C@H]2C)c2cc(N3CCOC3=O)ccc21`: the composite z-score in test [1] was 2.38; in test [2], 1.15; in [3] it was 0.246; in test [4], 0.768; in test [5] it was -0.354; in [6], -0.25. In addition, the composite z-score with Lefty1 is 0.0949; in test [8], 0.486; in test [10], -0.0317; in test [15], 0.0828; in [16], -0.0695; with Torsin-1A (Homo sapiens) [17], -0.0921. Besides, the composite z-score with Torsin-1A (Homo sapiens) [18] is 0.543; in test [19], -0.285. The z-score in test [7] was -0.658; in [9], -1.03 (inactive); in test [11], -7.42 (inactive); in test [12], -0.202 (inactive); in [13], 6.34 (inactive); in test [14], -3.56 (inactive).

These data come from PubChem BioAssay.
